36 compounds from PubChem BioAssay can be followed below.

A short description of this assay: small-molecule binders of probe aNOTCH3, primary screen, biochemical, small-molecule microarray, 635/667 nm fluorescence (AID 1120).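 Also: probe is a biotin-tagged antibody raised against NOTCH3 rather than NOTCH3 protein; score merges spot fluorescence near 667 nm with spot signal to noise.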 Particulars: higher = more signal.
Take `CN1C(=O)C2C=CC(C(O)C#Cc3ccccc3)N(Nc3ccccc3)C2C1=O` (stereo unspecified): the composite z-score was found to be 0.405.
As to `CN(C)c1ccc(C(O)C2C=CC3C(=O)N(c4ccccc4)C(=O)C3N2Nc2ccc([N+](=O)[O-])cc2)cc1` (stereo unspecified), the composite z-score turned out to be 0.307.
With `CN(C)C(=O)[C@@]1(Cc2ccccc2CN=[N+]=[N-])N=C(c2ccc(OCCCO)cc2)O[C@H]1c1ccccc1CN=[N+]=[N-]`, the composite z-score worked out at 0.602.
Regarding `O=C1OCC=C[C@H]2OC34C=CCN(Cn5nnc6ccccc65)C(=O)[C@H]3N(CCCO)C(=O)[C@@H]4[C@@H]12` (stereo partly specified), the composite z-score is -0.279.
As to `C[N+](C)(C)CCCCCCNC(=O)[C@H]1C[C@H]2C(=O)N[C@@H](Cc3ccccc3)C(=O)N2[C@H]1c1ccc(O)cc1`, the composite z-score was -0.0471.
Consider `COCCOC(=O)N1C(=O)[C@@]2(c3cc(C#CCCO)ccc31)[C@H](C(=O)Nc1nc3ccccc3s1)[C@H]1C(=O)O[C@H](c3ccccc3)[C@H](c3ccccc3)N1[C@@H]2c1ccccc1OCCO`, for which the composite z-score is 0.436.
As for `COc1cc2c(cc1OC)CN(C(=O)[C@@H]1[C@H]3C(=O)O[C@H](c4ccccc4)[C@H](c4ccccc4)N3[C@H](c3ccc(OCCO)cc3)[C@@]13C(=O)Nc1ccc(C#CC4(O)CCCCCC4)cc13)CC2`, the composite z-score stood at 0.398.
The compound `COc1cc(CO)cc(I)c1O[C@H]1C=C(C(=O)NCCO)C[C@@H](NCc2ccc(F)cc2)[C@@H]1O` had a composite z-score of -0.118.
Consider `[N-]=[N+]=NCc1ccccc1C[C@@]1(C(=O)NCc2ccccc2)N=C(c2ccc(OCCCO)cc2)O[C@@H]1c1ccccc1N=[N+]=[N-]`, for which the composite z-score was -0.102.
The result for `O=C(CS)NCCCCCNC(=O)[C@@H]1C[C@@H]2C(=O)N3CCC[C@H]3C(=O)N2[C@@H]1c1cccc(OCCO)c1` reads -0.284; that for `C=C(C)c1cc2c(c(CCCCCC)n1)[Si](C(C)C)(C(C)C)OC2`, -0.296; that for `CCCCC(O)C1C=CC2C(=O)N(c3ccccc3)C(=O)C2N1Nc1ccc(C(C)C)cc1` (stereo unspecified), 0.315.
Take `COCCOC(=O)N1C(=O)[C@@]2(c3cc(C#CC4=CCCCC4)ccc31)[C@H](c1ccc(OCCO)cc1)N1[C@H](c3ccccc3)[C@H](c3ccccc3)OC(=O)[C@H]1[C@@H]2C(=O)N1CCN(c2ncccn2)CC1`: the composite z-score was 0.0596.
Compound `C=C(COC)/C(=C/C[C@H](OC(C)=O)c1ccc(OCCO)cc1)c1cc(C(=O)OC)ccc1OC` registered a composite z-score of 0.0642.
As for `CC1CC/C=C\[C@H]2OC34C=CCN(c5ccc(Cl)cc5)C(=O)[C@H]3N(CCCCCO)C(=O)[C@]4(C)C2C(=O)O1` (stereo partly specified), the composite z-score is -0.288.
The compound `CN1C(=O)C2C=CC(C(O)c3cccc(O)c3)N(Nc3ccccc3)C2C1=O` (stereo unspecified) returned a composite z-score of 0.17.
For the compound `O=C1NC(=O)C2C1C=CC(C(O)c1c(F)cccc1Cl)N2Nc1ccc(Cl)cc1Cl` (stereo unspecified), the composite z-score is 0.525.
The compound `COc1ccc([Si](C)(C)[C@@H]2[C@@H](CCO)O[C@]3(C(=O)N(Cc4ccc(N5CCCCC5=O)cc4)c4ccccc43)[C@H]2C)cc1` displayed a composite z-score of 0.033.
Regarding `C=CCC(OC(C)=O)[C@@H]1[C@@H](N(Cc2cc3ccccc3o2)C(=O)c2ccc(C)cc2)c2cc(OCCCO)ccc2N1C(=O)Cc1ccc(OC)cc1` (stereo partly specified), the composite z-score is -0.176.
As to `CCOc1cc(C(O)C2C=CC3C(=O)N(C)C(=O)C3N2Nc2ccccc2)ccc1O` (stereo unspecified), the composite z-score came out at 0.194.
In turn, `O=C(CS)NCCCCCCNC(=O)[C@H]1C[C@H]2C(=O)N[C@@H](Cc3ccccc3)C(=O)N2[C@H]1c1ccc(O)cc1` returned a composite z-score of -0.423.
The compound `CC(c1ccccc1)C(O)C1C=CC2C(=O)N(c3ccccc3)C(=O)C2N1Nc1ccc([N+](=O)[O-])cc1` (stereo unspecified) yielded a composite z-score of 0.158.
`COc1ccccc1CN1C(=O)c2ccccc2[C@@]2(Cc3ccccc3N(CC(F)(F)F)C2=O)[C@@H]1c1ccc(CO)cc1` displayed a composite z-score of -0.251.
`COC(=O)C(CC#Cc1ccc2c(c1)[C@]1(C(=O)N2)[C@H](C(=O)N2CCN(c3ncccn3)CC2)[C@H]2C(=O)O[C@H](c3ccccc3)[C@H](c3ccccc3)N2[C@@H]1c1ccc(OCCO)cc1)C(=O)OC` registered a composite z-score of 0.207.
`[N-]=[N+]=Nc1ccccc1[C@@H]1OC(c2ccc(OCCCO)cc2)=N[C@]1(Cc1ccccc1)C(=O)NCC(O)CO` (stereo partly specified) registered a composite z-score of 0.453.
`Cc1cc(C)c(C(O)C2C=CC3C(=O)NC(=O)C3N2Nc2ccc(Cl)cc2Cl)c(C)c1` (stereo unspecified) came in with a composite z-score of 0.396.
For the compound `COC(=O)c1c2oc(c1C(=O)OC)C(=O)N(Cc1ccccc1)Cc1cn(nn1)C[C@H](Cc1ccccc1)NC(=O)N[C@H](CO)CC2`, the composite z-score was -0.0918.
For the compound `C=CCNC(=O)[C@H]1[C@@H]2C(=O)O[C@@H](c3ccccc3)[C@@H](c3ccccc3)N2[C@@H](c2ccc(O)cc2)[C@]12C(=O)N(C(=O)OCCOC)c1ccccc12`, the composite z-score was -0.091.
Compound `O=C1C=C(c2ccccc2)C(=O)c2ccc([C@H]3Oc4ccccc4S(=O)(=O)N4CCC[C@@H]34)cc21` registered a composite z-score of -0.185.
Compound `Cc1ccc(S[C@]2(C(=O)NCC(F)(F)F)CC(=O)N(C3CCCCC3)[C@@H]2c2ccc(CO)cc2I)cc1` showed a composite z-score of -0.046.
Turning to `COc1ccc(C#Cc2ccc3c(c2)[C@]2(C(=O)N3)[C@H](c3ccc(O)cc3)N3[C@H](c4ccccc4)[C@H](c4ccccc4)OC(=O)[C@H]3[C@@H]2C(=O)O)cc1`, the composite z-score was determined as 0.277.
Compound `COC(=O)[C@@]1(Cc2ccc(OC)cc2)[C@@H]2C(=CC(=O)[C@H]2CC(=O)C(=O)N(C)C)CN1C(=O)c1ccccc1` displayed a composite z-score of 0.848.
Take `CCOC(=O)c1ccc(NC(=O)O[C@H]2[C@H](OC(=O)Nc3ccc4c(c3)OCO4)[C@H](OC(=O)Nc3ccc4c(c3)OCO4)[C@@H](OC)O[C@@H]2CO)cc1`: the composite z-score worked out at 0.411.
Regarding `C=CCN1Cc2ccccc2[C@H]2OC(c3ccc(OCCCO)cc3)=N[C@@]2(CC=C)C1=O`, the composite z-score came out at 0.133.
The compound `CN(C)CCCNC(=O)[C@@]1(C)c2ccccc2C(=O)N(Cc2ccccc2)[C@H]1c1ccc(CO)cc1` yielded a composite z-score of -0.264.
On to `CCCCCCCCCCC(O)C1C=CC2C(=O)N(C)C(=O)C2N1NC(=O)OC(C)(C)C` (stereo unspecified), for which the composite z-score is -0.0077.
